# In the supplement of paper PMC12282887:
# ± gives the standard deviation of the averaged measurements.
# Experiments:
# Assay in all cases: promoter activity interaction Z-score (Lux/OD deviation from empty-vector control); higher = stronger promoter induction by the compound
# [1] = system: E. coli BW25113 acrABp lux reporter
# Outline: (§1)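 E. coli BW25113, as wild type or one of three single-gene deletion strains, carried low-copy luxCDABE promoter reporters and grew in 40 µl LB Lennox in 384-well plates at 37°C, with OD600 and luminescence read every 30 min for 12 h. Each compound was run at four 1:2 dilutions in biological duplicates, integration spanned 0–8 h for wild type and 1–9 h for deletion strains, and wells under 10% of the median growth value were dropped. The score is the Z-transformed residual of growth-normalised luminescence fitted against a control.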
# [2] = system: E. coli BW25113 marRABp lux reporter
# Outline: as §1
# [3] = system: E. coli BW25113 micFp lux reporter
# Outline: as §1
# [4] = system: E. coli BW25113 ompFp lux reporter
# Outline: as §1
# [5] = system: E. coli BW25113 robp lux reporter
# Outline: as §1
# [6] = system: E. coli BW25113 soxSp lux reporter
# Outline: as §1
# [7] = system: E. coli BW25113 tolCp lux reporter
# Outline: as §1
# [8] = 17.4 µg/ml, genetic background: wild type
# [9] = 17.4 µg/ml, genetic background: ΔmarA
# [10] = 17.4 µg/ml, genetic background: Δrob
# [11] = 17.4 µg/ml, genetic background: ΔsoxS
# [12] = 34.9 µg/ml, genetic background: wild type
# [13] = 34.9 µg/ml, genetic background: ΔmarA
# [14] = 34.9 µg/ml, genetic background: Δrob
# [15] = 34.9 µg/ml, genetic background: ΔsoxS
# [16] = 69.8 µg/ml, genetic background: wild type
# [17] = 69.8 µg/ml, genetic background: ΔmarA
# [18] = 69.8 µg/ml, genetic background: Δrob
# [19] = 69.8 µg/ml, genetic background: ΔsoxS
# [20] = 139.6 µg/ml, genetic background: wild type
# [21] = 139.6 µg/ml, genetic background: ΔmarA
# [22] = 139.6 µg/ml, genetic background: Δrob
# [23] = 139.6 µg/ml, genetic background: ΔsoxS
compound,measurement,setting,value
Nc1ccn(C[C@@H](CO)OCP(=O)(O)O)c(=O)n1 [Cidofovir],promoter activity interaction Z-score,[1]; [8],-0.283 ± 0.054
same,promoter activity interaction Z-score,[1]; [9],0.149 ± 0.3
same,promoter activity interaction Z-score,[1]; [10],-0.0654 ± 0.1
same,promoter activity interaction Z-score,[1]; [11],-0.0538 ± 0.14
same,promoter activity interaction Z-score,[1]; [12],0.196 ± 0.13
same,promoter activity interaction Z-score,[1]; [13],-0.657 ± 0.64
same,promoter activity interaction Z-score,[1]; [14],0.0446 ± 0.2
same,promoter activity interaction Z-score,[1]; [15],0.215 ± 0.4
same,promoter activity interaction Z-score,[1]; [16],0.219 ± 0.079
same,promoter activity interaction Z-score,[1]; [17],0.553 ± 0.79
same,promoter activity interaction Z-score,[1]; [18],-0.00642 ± 0.084
same,promoter activity interaction Z-score,[1]; [19],0.0852 ± 0.5
same,promoter activity interaction Z-score,[1]; [20],0.22 ± 0.15
same,promoter activity interaction Z-score,[1]; [21],-0.132 ± 0.17
same,promoter activity interaction Z-score,[1]; [22],0.233 ± 0.03
same,promoter activity interaction Z-score,[1]; [23],0.385 ± 0.26
same,promoter activity interaction Z-score,[2]; [8],-0.0416 ± 0.17
same,promoter activity interaction Z-score,[2]; [9],-0.106 ± 0.11
same,promoter activity interaction Z-score,[2]; [10],-0.0241 ± 0.025
same,promoter activity interaction Z-score,[2]; [11],0.0975 ± 0.049
same,promoter activity interaction Z-score,[2]; [12],0.263 ± 0.48
same,promoter activity interaction Z-score,[2]; [13],-0.336 ± 0.093
same,promoter activity interaction Z-score,[2]; [14],0.0475 ± 0.0048
same,promoter activity interaction Z-score,[2]; [15],-0.0388 ± 0.24
same,promoter activity interaction Z-score,[2]; [16],-0.235 ± 0.23
same,promoter activity interaction Z-score,[2]; [17],-0.157 ± 0.23
same,promoter activity interaction Z-score,[2]; [18],-0.0863 ± 0.087
same,promoter activity interaction Z-score,[2]; [19],0.0268 ± 0.12
same,promoter activity interaction Z-score,[2]; [20],0.0629 ± 0.086
same,promoter activity interaction Z-score,[2]; [21],-0.277 ± 0.08
same,promoter activity interaction Z-score,[2]; [22],0.278 ± 0.14
same,promoter activity interaction Z-score,[2]; [23],0.18 ± 0.28
same,promoter activity interaction Z-score,[3]; [8],0.0224 ± 0.19
same,promoter activity interaction Z-score,[3]; [9],0.0154 ± 0.092
same,promoter activity interaction Z-score,[3]; [10],-0.0713 ± 0.17
same,promoter activity interaction Z-score,[3]; [11],0.11 ± 0.48
same,promoter activity interaction Z-score,[3]; [12],-0.0338 ± 0.16
same,promoter activity interaction Z-score,[3]; [13],-0.00819 ± 0.0042
same,promoter activity interaction Z-score,[3]; [14],-0.103 ± 0.19
same,promoter activity interaction Z-score,[3]; [15],-0.106 ± 0.1
same,promoter activity interaction Z-score,[3]; [16],-0.121 ± 0.16
same,promoter activity interaction Z-score,[3]; [17],-0.0731 ± 0.046
same,promoter activity interaction Z-score,[3]; [18],-0.0746 ± 0.21
same,promoter activity interaction Z-score,[3]; [19],-0.0778 ± 0.17
same,promoter activity interaction Z-score,[3]; [20],-0.297 ± 0.16
same,promoter activity interaction Z-score,[3]; [21],-0.185 ± 0.15
same,promoter activity interaction Z-score,[3]; [22],-0.00734 ± 0.29
same,promoter activity interaction Z-score,[3]; [23],-0.28 ± 0.054
same,promoter activity interaction Z-score,[4]; [8],-0.101 ± 0.21
same,promoter activity interaction Z-score,[4]; [9],-0.0401 ± 0.19
same,promoter activity interaction Z-score,[4]; [10],-0.282 ± 0.46
same,promoter activity interaction Z-score,[4]; [11],0.292 ± 0.4
same,promoter activity interaction Z-score,[4]; [12],0.3 ± 0.056
same,promoter activity interaction Z-score,[4]; [13],-0.163 ± 0.48
same,promoter activity interaction Z-score,[4]; [14],0.122 ± 0.34
same,promoter activity interaction Z-score,[4]; [15],0.493 ± 0.19
same,promoter activity interaction Z-score,[4]; [16],0.00967 ± 0.29
same,promoter activity interaction Z-score,[4]; [17],-0.0743 ± 0.39
same,promoter activity interaction Z-score,[4]; [18],-0.0183 ± 0.51
same,promoter activity interaction Z-score,[4]; [19],0.835 ± 0.063
same,promoter activity interaction Z-score,[4]; [20],0.281 ± 0.35
same,promoter activity interaction Z-score,[4]; [21],0.0677 ± 0.43
same,promoter activity interaction Z-score,[4]; [22],1.05 ± 0.56
same,promoter activity interaction Z-score,[4]; [23],0.354 ± 0.32
same,promoter activity interaction Z-score,[5]; [8],0.0479 ± 0.44
same,promoter activity interaction Z-score,[5]; [9],-0.325 ± 0.089
same,promoter activity interaction Z-score,[5]; [10],-0.283 ± 0.23
same,promoter activity interaction Z-score,[5]; [11],0.755 ± 0.19
same,promoter activity interaction Z-score,[5]; [12],0.8822 ± 0.0041
same,promoter activity interaction Z-score,[5]; [13],-0.684 ± 0.34
same,promoter activity interaction Z-score,[5]; [14],0.316 ± 0.54
same,promoter activity interaction Z-score,[5]; [15],0.739 ± 0.8
same,promoter activity interaction Z-score,[5]; [16],-0.0584 ± 0.52
same,promoter activity interaction Z-score,[5]; [17],-0.117 ± 0.21
same,promoter activity interaction Z-score,[5]; [18],0.528 ± 1.2
same,promoter activity interaction Z-score,[5]; [19],0.716 ± 0.15
same,promoter activity interaction Z-score,[5]; [20],0.0675 ± 0.18
same,promoter activity interaction Z-score,[5]; [21],-0.557 ± 0.22
same,promoter activity interaction Z-score,[5]; [22],0.839 ± 0.21
same,promoter activity interaction Z-score,[5]; [23],0.434 ± 0.44
same,promoter activity interaction Z-score,[6]; [8],0.0175 ± 0.013
same,promoter activity interaction Z-score,[6]; [9],0.0495 ± 0.085
same,promoter activity interaction Z-score,[6]; [10],-0.108 ± 0.04
same,promoter activity interaction Z-score,[6]; [11],0.122 ± 0.064
same,promoter activity interaction Z-score,[6]; [12],-0.0402 ± 0.16
same,promoter activity interaction Z-score,[6]; [13],0.0487 ± 0.082
same,promoter activity interaction Z-score,[6]; [14],0.0552 ± 0.025
same,promoter activity interaction Z-score,[6]; [15],0.246 ± 0.033
same,promoter activity interaction Z-score,[6]; [16],-0.0559 ± 0.065
same,promoter activity interaction Z-score,[6]; [17],0.167 ± 0.11
same,promoter activity interaction Z-score,[6]; [18],-0.0558 ± 0.063
same,promoter activity interaction Z-score,[6]; [19],0.254 ± 0.11
same,promoter activity interaction Z-score,[6]; [20],0.021 ± 0.14
same,promoter activity interaction Z-score,[6]; [21],-0.0152 ± 0.023
same,promoter activity interaction Z-score,[6]; [22],0.0293 ± 0.054
same,promoter activity interaction Z-score,[6]; [23],-0.0927 ± 0.013
same,promoter activity interaction Z-score,[7]; [8],0.134 ± 0.031
same,promoter activity interaction Z-score,[7]; [9],0.258 ± 0.13
same,promoter activity interaction Z-score,[7]; [10],-0.735 ± 1.3
same,promoter activity interaction Z-score,[7]; [11],-0.0946 ± 0.53
same,promoter activity interaction Z-score,[7]; [12],-0.218 ± 0.42
same,promoter activity interaction Z-score,[7]; [13],-0.677 ± 0.19
same,promoter activity interaction Z-score,[7]; [14],0.0662 ± 0.039
same,promoter activity interaction Z-score,[7]; [15],1.55 ± 0.98
same,promoter activity interaction Z-score,[7]; [16],-0.434 ± 0.14
same,promoter activity interaction Z-score,[7]; [17],-0.318 ± 0.84
same,promoter activity interaction Z-score,[7]; [18],-0.696 ± 1
same,promoter activity interaction Z-score,[7]; [19],-0.168 ± 1
same,promoter activity interaction Z-score,[7]; [20],-0.582 ± 0.18
same,promoter activity interaction Z-score,[7]; [21],-0.123 ± 0.94
same,promoter activity interaction Z-score,[7]; [22],0.23 ± 0.54
same,promoter activity interaction Z-score,[7]; [23],-0.453 ± 0.91
